In paper PMC4336329 (PLoS ONE, 2015):
Among all 310,000 compounds or so, about 14,000 (4.5%) showed an effect of 50% or more. Effects have a minus sign here. The full list was thinned out, with strong results kept by preference.

biological target: human ether-à-go-go-related gene (hERG) potassium channel (human, UniProt Q12809); assay: primary screen, population patch clamp on CHO cells stably expressing hERG; higher = less effect of the substance
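Further: peak tail current of the secondary pulse compared with the same well before compound.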

Sequence of human ether-à-go-go-related gene (hERG) potassium channel (Q12809 whole entry, looked up): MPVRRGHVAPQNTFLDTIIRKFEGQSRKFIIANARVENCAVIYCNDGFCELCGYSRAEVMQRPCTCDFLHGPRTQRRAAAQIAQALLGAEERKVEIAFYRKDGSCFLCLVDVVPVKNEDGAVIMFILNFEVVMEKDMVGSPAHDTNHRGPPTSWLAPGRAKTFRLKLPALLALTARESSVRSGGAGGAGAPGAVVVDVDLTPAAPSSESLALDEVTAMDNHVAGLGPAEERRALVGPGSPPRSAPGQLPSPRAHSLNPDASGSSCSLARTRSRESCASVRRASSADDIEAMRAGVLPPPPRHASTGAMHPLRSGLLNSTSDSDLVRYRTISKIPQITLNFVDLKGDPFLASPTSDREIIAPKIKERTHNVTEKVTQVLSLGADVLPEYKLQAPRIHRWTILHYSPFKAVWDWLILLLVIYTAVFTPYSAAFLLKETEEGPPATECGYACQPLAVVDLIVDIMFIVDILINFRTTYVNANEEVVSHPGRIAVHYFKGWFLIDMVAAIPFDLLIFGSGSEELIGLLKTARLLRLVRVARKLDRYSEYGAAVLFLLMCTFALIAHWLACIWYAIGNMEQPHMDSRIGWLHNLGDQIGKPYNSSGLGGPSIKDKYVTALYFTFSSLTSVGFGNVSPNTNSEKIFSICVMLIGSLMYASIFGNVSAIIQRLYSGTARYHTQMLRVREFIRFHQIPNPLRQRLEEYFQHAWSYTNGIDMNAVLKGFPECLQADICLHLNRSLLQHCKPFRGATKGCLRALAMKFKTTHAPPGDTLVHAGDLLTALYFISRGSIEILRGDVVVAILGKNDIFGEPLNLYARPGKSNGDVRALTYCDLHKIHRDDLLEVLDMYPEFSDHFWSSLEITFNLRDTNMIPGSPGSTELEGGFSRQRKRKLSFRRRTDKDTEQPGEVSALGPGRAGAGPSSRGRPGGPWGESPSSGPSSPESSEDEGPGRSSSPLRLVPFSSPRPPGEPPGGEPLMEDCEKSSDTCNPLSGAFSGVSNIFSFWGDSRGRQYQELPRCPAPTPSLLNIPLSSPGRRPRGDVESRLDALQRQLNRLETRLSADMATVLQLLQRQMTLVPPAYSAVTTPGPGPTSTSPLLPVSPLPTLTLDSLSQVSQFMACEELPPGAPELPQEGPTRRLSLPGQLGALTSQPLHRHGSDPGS

Row | Compound | hERG current change (%, negative = inhibition) at 10uM
1 | COc1ccc(C(=O)CN2CCN(CCN3C(=O)c4cccc5cccc(c45)C3=O)CC2)cc1 | -26.5%
2 | N#CCSc1ccccc1NC(=O)COc1ccc(-c2nnco2)cc1 | -66.3%
3 | COc1ccc(Cc2nnc(SCc3nc4ccccc4c(=O)[nH]3)n2C)cc1 | -11.9%
4 | COc1cccc(C2CC(c3ccccc3)Nc3nc(N)nn32)c1 (stereo not shown) | -7.93%
5 | O=C(Nc1ccnn1C1CCN(C/C=C/c2ccccc2)CC1)c1ccccc1 | -73.7%
6 | O=C(Nc1ccccc1)c1ccc2c(c1)OCCCO2 | -10.7%
7 | CCCCOc1ccc(C(O)(CC)CCN2CCOCC2)cc1 (stereo not shown) | -13.4%
8 | Cc1ccc(C)c(N2CC(O)(c3cccs3)[N+]3=C2CCCC3)c1.[Br-] (stereo not shown) | -23%
9 | CN1C2CCC1CC(OC(=O)c1c[nH]c3ccccc13)C2.Cl (stereo not shown) | -40.2%
10 | O=C(O)C(=O)O.O=C(c1ccco1)N1CCN(S(=O)(=O)c2ccc([N+](=O)[O-])cc2)CC1 | -39.8%
11 | COc1ccc(N2CCN(C(=O)CSc3nc4ccccc4c(=O)[nH]3)CC2)cc1 | -10.7%
12 | COCCNC(=O)/C(C#N)=C/c1c(N2CC(C)OC(C)C2)nc2ccccn2c1=O (stereo not shown) | -0.67%
13 | COc1ccc(-c2cn(Cc3ccc(C(N)=O)cc3)c(-c3ccc(Cl)nc3)n2)cc1 | -71.4%
14 | COc1ccc(-c2cc(C(=O)N3CCN(c4ccccn4)CC3)c3ccccc3n2)cc1 | -5.51%
15 | CCN(CC)CCCn1c(=S)[nH]c2ccc(Cl)cc2c1=O | -63.7%
16 | CC(C)c1ccc(/C=C2\SC(=O)N(CC(=O)NC3C=CS(=O)(=O)C3)C2=O)cc1 (stereo not shown) | 5.89%
17 | CCOC(=O)N1CCN(C(=O)c2cc3c(-c4cccc(OC)c4)nn(C)c3s2)CC1 | -35.6%
18 | Cn1nc(C(F)(F)F)c(C#N)c1N1CCN(c2cccc(C(F)(F)F)c2)CC1 | 3.01%
19 | BrC(=C\c1ccccc1)/C=N/Nc1ccc2nncn2n1 | -21.6%
20 | O=C(CS(=O)(=O)c1cn(Cc2ccc(F)cc2)c2ccccc12)N1CCCCC1 | -0.405%
21 | Cc1ccc(CNc2ccc3c(c2)OCO3)cc1 | -4.29%

Row | Compound | hERG current change (%, negative = inhibition) at 10uM
22 | CCC1CCCCN1C(=O)COC(=O)CN(C)S(=O)(=O)c1ccc(NC(C)=O)cc1 (stereo not shown) | 7.22%
23 | O=C(CN(C(=O)CCC(=O)Nc1ccccn1)c1ccc(F)cc1)NCc1ccco1 | 14.2%
24 | COc1cc(NS(=O)(=O)c2ccc(NC(=O)C3CCCO3)cc2)nc(OC)n1 (stereo not shown) | 6.87%
25 | CCc1ccccc1NC(=S)NC1CC2CCCC(C1)N2Cc1cccs1 (stereo not shown) | -4.03%
26 | CC(NCc1cc(Br)ccc1OCC(=O)NCc1ccccc1)c1ccccc1.Cl (stereo not shown) | -59.6%
27 | COc1ccc(NC(=O)NCCCN2CCC(Cc3ccccc3)CC2)cc1 | -77.5%
28 | CCOC(=O)c1cnc2cc(C)nn2c1-c1ccccc1 | 3.92%
29 | CC(Nc1nc(N2CCN(CCO)CC2)nc2ccccc12)c1ccccc1 (stereo not shown) | -60.9%
30 | COc1cc(OC)c(OC)cc1CN1CCCC(C(=O)c2ccc3c(c2)OCO3)C1 (stereo not shown) | -67.1%
31 | Cc1cccc(C)c1NC(=O)Cn1c(=O)n(CCCC(=O)NC2CCN(Cc3ccccc3)CC2)c(=O)c2ccccc21 | -58.6%
32 | CS(=O)Cc1cc(Oc2ccccc2)nc(-c2ccncc2)n1 (stereo not shown) | -16.5%
33 | Cc1cccc(NC(=S)NC2CC3CCCC(C2)N3Cc2ccco2)c1 (stereo not shown) | -21.7%
34 | CCCc1ccc2oc(C(=O)N3CCC(O)CC3)c(C)c2c1 | -12.2%
35 | O=S(=O)(Cc1cc(-c2ccc(Cl)cc2)no1)c1ccccc1 | 0.608%
36 | Cc1sc2ncn(CC(=O)N3CCN(c4ccccc4)CC3)c(=O)c2c1S(=O)(=O)N1CCOCC1 | -16%
37 | O=C(Cn1nc(CNc2ccc(Cl)cc2)[n+]2c1CCCCC2)c1ccc(Br)cc1.[Br-] | -61.6%
38 | O=C(O)C(=O)O.c1ccc(-c2ccccc2OCCCN2CCOCC2)cc1 | -37.1%
39 | Cc1noc(C)c1COC(=O)Cc1ccc(Cl)cc1 | -5.13%
40 | CCOCCCN(C(=O)c1snc(C(N)=O)c1N)C(C(=O)NCCC(C)C)c1ccc(F)cc1 (stereo not shown) | -23.6%
41 | Cc1ccc(NC(=O)C2=C(C(=O)O)CCCC2)cc1F | 7.33%
42 | COc1ccc(C(=O)OCC(=O)NCC2CCCO2)cc1 (stereo not shown) | 17.7%

Row | Compound | hERG current change (%, negative = inhibition) at 10uM
43 | CCn1nc(C(=O)N2CCN(Cc3ccc4c(c3)OCO4)CC2)c2ccccc2c1=O | -52.1%
44 | O=C(NC1CCCN(Cc2ccc(Cl)cc2)C1)c1cccc(N2CCCC2=O)c1 (stereo not shown) | -14.8%
45 | CCOC(=O)c1c(NC(=O)C2C3C=CC(C3)C2C(=O)O)sc2c1CCC(C)C2 (stereo not shown) | -6.93%
46 | NC(=O)N/N=C/c1cn(-c2ccccc2)nc1-c1ccccc1 | -6.63%
47 | CCCCN(CC)Cc1ccc(CNC(=O)Nc2ccc(Cl)cc2)o1 | -61.9%
48 | COc1cc(Cl)c(C)cc1NC(=O)CSc1nnc(-c2ccccn2)n1Cc1ccco1 | -29.5%
49 | O=C(COc1ccc(Cl)cc1)N1CCN(c2ccc([N+](=O)[O-])c(N3CCOCC3)c2)CC1 | -71.5%
50 | c1ccc(N2CCN(c3ncnc4scc(-c5cccs5)c34)CC2)cc1 | 9.87%
51 | CCCc1nnc(NC(=O)CCC(=O)NC2CCCCCC2)s1 | 13.7%
52 | CC1CN(CC(=O)NCc2ccc(F)cc2)CC(C)O1 (stereo not shown) | 7.79%
53 | OCCNCCCCOc1ccc(F)cc1 | 4.18%
54 | O=C(Nc1ccccc1)c1c2c(nc3ccccc13)CCCC2 | -0.42%
55 | CN1CCN(C(=O)/C=C/c2cccc(Cl)c2)CC1 | -6.45%
56 | CCOC(=O)C1=C(C)NC(=S)NC1c1ccc(-c2cccc(Cl)c2C)o1 (stereo not shown) | 14.4%
57 | CCCC(=O)N(CCN1CCOCC1)c1nc2c(C)cccc2s1.Cl | -7.14%
58 | Cc1cccc(NC(=O)CN2CCOCC2)c1C | 13.9%
59 | COC(=O)c1ccc(COC(=O)c2c(C)nn(Cc3ccccc3Cl)c2Cl)o1 | 10.9%
60 | CCS(=O)(=O)c1ncc(Cl)c(C(=O)Nc2ccc(S(=O)(=O)N3CCC(C)CC3)cc2)n1 | 14.9%
61 | COc1cccc(NC(=O)c2ccc[n+](C)c2)c1.[I-] | 18.2%
